Measured values reported in PubChem BioAssay.
Activity calls are given as the source filed them.

Assays:
[1] = binders of probe aFSTL3 on microarray, primary screen, stem cell growth factor project, biochemical, small-molecule microarray, fluorescence 635/667 (AID 1064); conditions: higher = more signal;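 also: measures binding of the biotinylated anti-FSTL3 antibody to printed compounds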
[2] = binders from COS7 lysate, DM2A8 probe, primary screen, torsin A project, cell lysate, small-molecule microarray, fluorescence 635/667 (AID 1065); conditions: higher = more signal, COS7 lysate expressing mutant human TOR1A
[3] = binders of probe aFGF2 on microarray, primary screen, stem cell growth factor project, biochemical, small-molecule microarray, fluorescence 635/667 (AID 1067); conditions: higher = more signal;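 also: measures binding of biotinylated aFGF2 protein to printed compounds on slides; z-score merges feature fluorescence and signal-to-noise across triplicate slides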
[4] = binders of probe aFGF10 on microarray, primary screen, stem cell growth factor project, biochemical, small-molecule microarray, fluorescence 635/667 (AID 1071); conditions: higher = more signal;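 also: score merges 667 nm spot intensity and signal to noise from triplicate slides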
[5] = biological target: Neurogenic locus notch homolog protein 2 (Homo sapiens) (UniProt Q04721); assay: Notch2 binders on small-molecule microarrays, primary screen, biochemical, small-molecule microarray, 635 nm fluorescence, stem cell growth factors (AID 1073); conditions: Notch2 binding, higher = more signal
[6] = biological target: Pro-neuregulin-1, membrane-bound isoform (Homo sapiens) (UniProt Q02297); assay: NRG1 binders on small-molecule microarrays, primary screen, psychiatric disease protein project, biochemical, small-molecule microarray, fluorescence 635/667 (AID 1075); conditions: NRG1 binding, 635 nm fluorescence, higher = more signal;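 also: score combines 667 nm spot fluorescence with signal to noise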
[7] = test system: Neuregulin-1 EGF-like domain; assay: binders of neuregulin-1 EGF-like domain, primary screen, biochemical, small-molecule microarray, 635 nm fluorescence (AID 1081); conditions: small-molecule microarray binding, higher = more signal;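 also: binding of the protein to compounds printed on small-molecule microarray slides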
[8] = FRG1 promoter luciferase signal modulators, primary screen, FRG1 inhibition for FSHD, cell-based, C2C12 myotubes, firefly/Renilla luciferase, luminescence (AID 1084); conditions: higher = more signal, called active from +8 up or from −8 down
[9] = binders of probe aFST on microarray, primary screen, stem cell growth factor project, biochemical, small-molecule microarray, fluorescence 635/667 (AID 1086); conditions: higher = more signal;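 also: score merges 667 nm fluorescence with signal-to-noise of each printed compound spot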
[10] = binders of probe aHhip on microarray, primary screen, stem cell growth factor project, biochemical, small-molecule microarray, fluorescence 635/667 (AID 1087); conditions: higher = more signal;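 also: score merges spot fluorescence at 667nm with spot signal to noise ratio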
[11] = test system: PRMT1 (protein arginine N-methyltransferase 1); assay: PRMT1 binders on small-molecule microarrays, primary screen, biochemical, small-molecule microarray, 635 nm fluorescence (AID 1088); conditions: small-molecule microarray binding, higher = more signal;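 also: binding of Prmt1 protein to compounds spotted on small-molecule microarray slides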
[12] = yeast growth modulation, basal conditions, primary screen, YJM789 clinical isolate, OD600, 24 h (AID 1089);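 also: growth of clinical yeast isolate S. cerevisiae YJM 789 seeded 1000 cells per well; test concentration not given here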; conditions: S. cerevisiae YJM789 growth, higher = more signal, called active from +8 up or from −8 down
[13] = fission yeast growth modulation, primary screen, strain 972, OD600, 24 h, no modulator (AID 1090);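 also: basal condition with compound alone and no growth modifier present; test concentration not given here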; conditions: S. pombe 972 growth, higher = more signal, called active from +8 up or from −8 down
[14] = S. cerevisiae growth modulation with rapamycin, primary screen, strain BY4716, OD600, 96 h (AID 1091); conditions: higher = more signal, called active from +8 up or from −8 down; also: test concentration not given here
[15] = biological target: Torsin-1A-interacting protein 2 (Homo sapiens) (UniProt Q8NFQ8); assay: LULL1 binders on small-molecule microarray, primary screen, cell lysate, human LULL1 lysate, 635/667 nm fluorescence (AID 1092); conditions: hLULL1 lysate binding, 635 nm fluorescence, higher = more signal;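 also: probe is lysate of COS7 cells overexpressing human LULL1; score merges per-feature 667 nm fluorescence with signal-to-noise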
[16] = E. coli growth modulation, two-sided OD650, primary screen, E. coli filamentation project, strain DRC41, 24 h (AID 1093); conditions: OD650, 24 h, higher = more signal, called active from +8 up or from −8 down;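 also: MC1000 strain lacking acrAB efflux and sulA so SOS filamentation is blocked; test concentration not given here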
[17] = small-molecule microarray binders of probe aLefty2, primary screen, biochemical, biotinylated probe, 635/667 nm fluorescence (AID 1094); conditions: higher = more signal;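 also: score merges spot fluorescence near 667 nm with spot signal-to-noise ratio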
[18] = test system: Noggin (protein binding on small-molecule microarray); assay: Noggin binders on small-molecule microarray, primary screen, biochemical, 635/667 nm fluorescence (AID 1095); conditions: 635 nm fluorescence, higher = more signal;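 also: score merges 667 nm feature fluorescence with signal to noise over triplicate slides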
[19] = biological target: Neurogenic locus notch homolog protein 3 (Homo sapiens) (UniProt Q9UM47); assay: NOTCH3 binders on small-molecule microarray, primary screen, biochemical, 635/667 nm fluorescence (AID 1096); conditions: NOTCH3 binding, 635 nm fluorescence, higher = more signal
[20] = small-molecule microarray binders of probe aEGFR, primary screen, biochemical, biotinylated probe, 635/667 nm fluorescence (AID 1097); conditions: higher = more signal;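 also: probe is a biotinylated anti-EGFR antibody binding compounds printed on slides; score combines fluorescence near 667 nm and signal to noise of each spot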

Pro-neuregulin-1, membrane-bound isoform (Homo sapiens), sequence (Q02297 whole entry, looked up, the tested form may be a part, canonical isoform): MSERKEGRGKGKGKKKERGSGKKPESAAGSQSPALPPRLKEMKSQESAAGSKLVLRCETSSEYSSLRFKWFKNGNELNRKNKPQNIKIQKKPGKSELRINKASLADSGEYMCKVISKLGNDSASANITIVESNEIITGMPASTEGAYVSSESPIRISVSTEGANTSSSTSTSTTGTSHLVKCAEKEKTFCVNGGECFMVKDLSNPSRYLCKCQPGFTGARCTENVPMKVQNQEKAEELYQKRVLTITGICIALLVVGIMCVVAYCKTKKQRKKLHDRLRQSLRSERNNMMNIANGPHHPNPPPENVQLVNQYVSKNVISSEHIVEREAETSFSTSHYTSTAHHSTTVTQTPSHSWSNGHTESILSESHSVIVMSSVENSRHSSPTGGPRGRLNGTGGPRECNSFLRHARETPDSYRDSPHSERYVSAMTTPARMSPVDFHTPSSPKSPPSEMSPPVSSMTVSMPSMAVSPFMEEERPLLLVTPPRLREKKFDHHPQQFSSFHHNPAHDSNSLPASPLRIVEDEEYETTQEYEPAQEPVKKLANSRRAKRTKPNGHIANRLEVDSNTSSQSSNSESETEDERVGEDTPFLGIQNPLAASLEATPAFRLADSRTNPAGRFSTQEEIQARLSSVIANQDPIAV
Neurogenic locus notch homolog protein 3 (Homo sapiens), sequence (Q9UM47 whole entry, looked up): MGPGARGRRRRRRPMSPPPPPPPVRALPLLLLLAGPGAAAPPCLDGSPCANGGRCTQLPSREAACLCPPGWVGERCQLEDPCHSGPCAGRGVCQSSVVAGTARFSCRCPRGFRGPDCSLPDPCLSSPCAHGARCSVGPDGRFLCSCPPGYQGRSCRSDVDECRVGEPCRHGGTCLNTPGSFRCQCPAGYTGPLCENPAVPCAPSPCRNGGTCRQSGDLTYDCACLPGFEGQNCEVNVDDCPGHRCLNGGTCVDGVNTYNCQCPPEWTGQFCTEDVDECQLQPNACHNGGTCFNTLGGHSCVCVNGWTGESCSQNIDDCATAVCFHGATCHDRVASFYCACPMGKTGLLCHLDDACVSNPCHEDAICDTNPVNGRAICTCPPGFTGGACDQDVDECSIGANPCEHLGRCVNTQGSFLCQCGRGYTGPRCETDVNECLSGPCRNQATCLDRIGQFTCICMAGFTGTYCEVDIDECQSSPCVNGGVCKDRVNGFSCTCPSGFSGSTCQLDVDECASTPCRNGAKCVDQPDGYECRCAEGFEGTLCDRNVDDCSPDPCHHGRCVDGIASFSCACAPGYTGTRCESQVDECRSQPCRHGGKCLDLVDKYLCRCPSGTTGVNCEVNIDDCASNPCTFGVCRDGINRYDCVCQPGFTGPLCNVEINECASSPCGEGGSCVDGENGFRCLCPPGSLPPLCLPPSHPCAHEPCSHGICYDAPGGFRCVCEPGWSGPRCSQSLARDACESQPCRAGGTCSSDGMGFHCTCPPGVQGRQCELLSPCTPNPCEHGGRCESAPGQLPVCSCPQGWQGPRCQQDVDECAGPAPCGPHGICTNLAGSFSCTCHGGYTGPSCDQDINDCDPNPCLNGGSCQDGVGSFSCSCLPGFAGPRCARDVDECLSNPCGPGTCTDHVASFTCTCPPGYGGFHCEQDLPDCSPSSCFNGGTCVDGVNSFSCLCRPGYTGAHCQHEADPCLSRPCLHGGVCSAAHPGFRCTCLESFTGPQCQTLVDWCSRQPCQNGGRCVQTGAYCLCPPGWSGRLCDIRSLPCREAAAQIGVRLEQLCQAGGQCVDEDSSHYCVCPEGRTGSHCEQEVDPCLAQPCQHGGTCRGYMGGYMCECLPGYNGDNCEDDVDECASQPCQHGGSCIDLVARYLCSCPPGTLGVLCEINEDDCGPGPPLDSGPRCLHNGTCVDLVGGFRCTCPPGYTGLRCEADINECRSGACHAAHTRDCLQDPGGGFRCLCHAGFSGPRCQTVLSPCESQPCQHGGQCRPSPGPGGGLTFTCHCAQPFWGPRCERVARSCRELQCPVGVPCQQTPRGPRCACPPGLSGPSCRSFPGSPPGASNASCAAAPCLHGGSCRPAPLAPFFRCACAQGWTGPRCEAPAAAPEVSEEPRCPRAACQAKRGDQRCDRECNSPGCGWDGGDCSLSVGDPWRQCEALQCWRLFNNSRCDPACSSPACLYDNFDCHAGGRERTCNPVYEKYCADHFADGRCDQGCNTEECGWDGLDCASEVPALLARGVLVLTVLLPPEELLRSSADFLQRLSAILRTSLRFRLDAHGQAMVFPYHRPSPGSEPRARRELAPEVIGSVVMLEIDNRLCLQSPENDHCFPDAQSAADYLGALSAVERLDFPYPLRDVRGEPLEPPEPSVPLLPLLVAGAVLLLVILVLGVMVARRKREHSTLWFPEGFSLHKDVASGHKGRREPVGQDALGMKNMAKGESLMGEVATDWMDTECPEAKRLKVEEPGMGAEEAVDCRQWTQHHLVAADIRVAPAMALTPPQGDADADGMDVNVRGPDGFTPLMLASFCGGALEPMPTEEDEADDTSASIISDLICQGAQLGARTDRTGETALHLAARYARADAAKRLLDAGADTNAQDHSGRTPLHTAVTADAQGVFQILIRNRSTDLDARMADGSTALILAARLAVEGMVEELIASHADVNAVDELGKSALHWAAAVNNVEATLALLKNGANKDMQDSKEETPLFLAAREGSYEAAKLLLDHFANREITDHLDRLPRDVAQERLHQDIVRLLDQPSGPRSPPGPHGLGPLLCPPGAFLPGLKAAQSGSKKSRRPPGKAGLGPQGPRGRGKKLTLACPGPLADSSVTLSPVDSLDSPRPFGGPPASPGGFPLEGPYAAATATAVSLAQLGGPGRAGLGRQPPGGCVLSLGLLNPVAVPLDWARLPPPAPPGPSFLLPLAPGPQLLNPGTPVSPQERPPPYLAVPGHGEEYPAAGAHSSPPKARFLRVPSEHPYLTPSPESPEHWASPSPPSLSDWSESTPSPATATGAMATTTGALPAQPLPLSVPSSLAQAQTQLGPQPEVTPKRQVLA
Torsin-1A-interacting protein 2 (Homo sapiens), sequence (Q8NFQ8 whole entry, looked up): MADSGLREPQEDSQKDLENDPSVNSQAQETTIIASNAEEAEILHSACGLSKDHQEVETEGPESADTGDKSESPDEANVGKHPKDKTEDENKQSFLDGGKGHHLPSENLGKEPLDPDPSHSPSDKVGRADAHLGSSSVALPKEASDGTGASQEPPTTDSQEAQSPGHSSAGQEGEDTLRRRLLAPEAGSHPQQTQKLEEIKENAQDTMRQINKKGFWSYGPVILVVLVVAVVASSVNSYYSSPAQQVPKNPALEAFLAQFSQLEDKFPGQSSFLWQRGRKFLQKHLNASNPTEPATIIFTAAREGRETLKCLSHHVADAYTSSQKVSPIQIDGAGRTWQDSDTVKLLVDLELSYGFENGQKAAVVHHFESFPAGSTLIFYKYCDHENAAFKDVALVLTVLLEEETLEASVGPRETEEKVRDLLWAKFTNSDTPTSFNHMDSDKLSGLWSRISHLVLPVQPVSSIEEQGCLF

Structure (SMILES)	composite z-score [1]	composite z-score [2]	composite z-score [3]	composite z-score [4]	composite z-score [5]	composite z-score [6]	composite z-score [7]	z-score [8]	composite z-score [9]	composite z-score [10]	composite z-score [11]	z-score [12]	z-score [13]	z-score [14]	composite z-score [15]	z-score [16]	composite z-score [17]	composite z-score [18]	composite z-score [19]	composite z-score [20]
C=C(CCCC)C(=O)CC[C@H](OC(=O)c1ccccc1-c1ccccc1C(=O)O)c1cccc(OCCO)c1	0.0622	0.375	-0.133	-0.416	-1.37	1.29	0.652	-0.0278 (inactive)	-0.284	-0.0994	0.317	-0.0349 (inactive)	-0.386 (inactive)	-0.678 (inactive)	1	0.171 (inactive)	-0.186	0.135	-0.186	-0.221
C[N+](C)(C)CCCC[C@@H]1NC(=O)[C@H]2C[C@@H](C(=O)O)[C@@H](c3ccc(O)cc3)N2C1=O	0.348	0.211	-0.133	-0.0114	0.288	0.45	1.3	4.06 (inactive)	-0.166	-0.199	0.777	-1.56 (inactive)	-1.28 (inactive)	-0.5 (inactive)	2.61	1.26 (inactive)	-0.0481	0.447	0.5	-0.158
COC(=O)C(CC#Cc1ccc2c(c1)[C@]1(C(=O)N2)[C@H](C(=O)N2CCCCCCC2)[C@H]2C(=O)O[C@H](c3ccccc3)[C@H](c3ccccc3)N2[C@@H]1c1ccc(OCCO)cc1)C(=O)OC	3.58	2.87	0.941	1.37	1.75	2.94	1.33	1.91 (inactive)	3.35	2.77	1.52	-0.0902 (inactive)	0.563 (inactive)	1.28 (inactive)	5.35	0.149 (inactive)	1.79	2.35	1.01	1.38
CCOC(=O)C[C@H]1[C@H](OC(=O)c2ccc(-c3ccccc3)cc2)[C@@H](NC(=O)C2CCCCC2)c2cc(OCCCO)ccc2N1C(=O)Cc1ccc(OC)cc1	-0.114	0.279	-0.0369	0.0887	0.215	0.157	-0.481	-0.054 (inactive)	0.241	0.0722	0.405	-0.253 (inactive)	-0.0766 (inactive)	0.214 (inactive)	0.852	-0.884 (inactive)	-0.141	-0.141	0.375	-0.114
CCCNC(=O)[C@@]1(Sc2ccc(C)cc2)CC(=O)N(Cc2cc(C(F)(F)F)cc(C(F)(F)F)c2)[C@@H]1c1ccc(CO)cc1	0.708	-0.332	-0.0363	0.0551	-0.608	-0.78	0.791	0.621 (inactive)	-0.486	-0.236	0.805	-0.0276 (inactive)	-1.16 (inactive)	-0.835 (inactive)	1.8	-0.212 (inactive)	-0.122	-1.13	-0.542	-0.165
C=CCOC(=O)[C@@H]1[C@H]2C(=O)O[C@H](c3ccccc3)[C@H](c3ccccc3)N2[C@H](c2ccc(OCCOC(=O)[C@@H]3C[C@@H]4C(=O)N[C@@H](CC(C)C)C(=O)N4[C@@H]3c3ccc(O)cc3)cc2)[C@@]12C(=O)Nc1ccc(I)cc12	-0.479	0.17	-0.0489	0.325	0.853	0.616	1.29	-0.277 (inactive)	0.4	0.383	1.56	-0.677 (inactive)	1.63 (inactive)	18.2 (active)	1.82	1.16 (inactive)	-0.0321	1.69	1.08	0.105
O=C(NCCN1CCOCC1)[C@@H]1c2ccccc2C(=O)N(CC23CC4CC(CC(C4)C2)C3)[C@H]1c1ccc(CO)cc1	-0.203	0.336	0.0458	0.734	1.64	1.78	1.39	-2.37 (inactive)	0.742	0.0373	1.55	-0.43 (inactive)	-1.27 (inactive)	0.223 (inactive)	3.23	0.534 (inactive)	0.0735	0.495	1.05	0.0353
COC(=O)[C@H]1N=C(c2ccc(OCCCO)cc2)O[C@H]1c1ccccc1N=[N+]=[N-]	1.6	0.707	0.184	0.48	1.01	0.544	1.21	4.9 (inactive)	1.04	-0.0994	1.08	-0.651 (inactive)	-4.13 (inactive)	-1.09 (inactive)	2.73	0.112 (inactive)	0.588	0.0025	-0.0392	0.131
O=C1N(Cc2ccccc2)c2ccccc2C[C@@]12N=C(c1ccc(OCCCO)cc1)O[C@H]2c1ccccc1	-0.0448	0.0182	-0.0129	0.311	0.18	0.909	1.14	-2.64 (inactive)	-0.238	-0.0925	1.55	-0.789 (inactive)	-2.61 (inactive)	3.55 (inactive)	3.03	-0.788 (inactive)	0.0686	0.591	1	-0.178
COc1ccc([Si](C)(C)[C@H]2[C@H](CC(=O)N(CCO)Cc3ccccc3)O[C@@]3(C(=O)N(Cc4ccc(N5C(=O)c6cccc7cccc5c67)cc4)c4ccccc43)[C@@H]2C)cc1	-0.0915	0.285	-0.0249	0.479	0.141	1.14	1.14	-3.26 (inactive)	0.193	0.12	1.48	0.614 (inactive)	0.685 (inactive)	2.87 (inactive)	2.15	0.222 (inactive)	0.748	1.36	1.12	0.0059
